Screens (PubChem)
HP1b chromo inh – HP1-beta chromodomain-methylated histone interaction inhibition. AlphaScreen HP1-beta / biotin-H3K9me3 peptide binding. 390,000 tested, 0.56% active. AID 540317. Potency, µM (series often up to 114 µM), for the others: top-dose activity change, negative = inhibition, most hits filed as inhibitors. P83916; note: nearly all actives have a fitted effect of over 70% in size
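HP1-beta protein (50 nM final) preincubated 30 min at room temperature with biotinylated H3(1-18)K9me3 peptide (50 nM) in PBS pH 7.4, 0.01% Tween-20, then compound added for 30 min. AlphaScreen streptavidin donor/nickel chelate acceptor beads (10 ug/mL final), 30 min dark, luminescence read.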
BAZ2B inh – blocks human BAZ2B; Q9UIF8; AlphaScreen BAZ2B-H3K14Ac peptide displacement; Potency, µM (doses to about 114 µM), for the others: top-dose activity change, negative = inhibition, actives largely listed as inhibitors; 360,000 tested, 4.4% active; note: % is set by controls: 0 for no effect and ±100 for the full control effect; nearly all actives have a fitted effect of over 60% in size
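Protein-peptide AlphaScreen: BAZ2B 50 nM, b-H3K14Ac 50 nM, 1x PBS pH 7.4 + 0.01% Tween-20. Preincubation 30 min RT; cpd 30 min RT (top 110 uM); beads 20 min RT, light-protected.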
G9a inh – inhibitors of human histone lysine methyltransferase G9a | Potency, µM (highest dose often 102 µM), for the others: top-dose activity, negative = inhibition, actives largely listed as inhibitors | Q96KQ7 | 350,000 tested, 8.8% active | G9a H3K9 monomethylation, AlphaScreen, 2 h; note: % is set by controls: 0 for no effect and ±100 for the full control effect; nearly all actives have a fitted effect of over 75% in size
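Chemiluminescent proximity detection of H3K9 monomethylation, read after 10 min bead incubation in the dark. Reaction: 20 nM G9a, 500 nM biotin-H3K9 peptide, 20 uM SAM cofactor, 2 h, room temperature, following 15 min enzyme-compound preincubation.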
L3MBTL1 inh – L3MBTL1 (human) inhibition; AlphaScreen L3MBTL1–H3K9me1 peptide binding; Potency, µM (titrated, usually from 57.1 µM), inactives show at the highest dose activity, negative = inhibition, hits mostly inhibitors; 230,000 tested, 0.66% active; note: % is set by controls: 0 for no effect and ±100 for the full control effect; nearly all actives have a fitted effect of over 60% in size
Target sequence (Q9Y468 whole entry, looked up): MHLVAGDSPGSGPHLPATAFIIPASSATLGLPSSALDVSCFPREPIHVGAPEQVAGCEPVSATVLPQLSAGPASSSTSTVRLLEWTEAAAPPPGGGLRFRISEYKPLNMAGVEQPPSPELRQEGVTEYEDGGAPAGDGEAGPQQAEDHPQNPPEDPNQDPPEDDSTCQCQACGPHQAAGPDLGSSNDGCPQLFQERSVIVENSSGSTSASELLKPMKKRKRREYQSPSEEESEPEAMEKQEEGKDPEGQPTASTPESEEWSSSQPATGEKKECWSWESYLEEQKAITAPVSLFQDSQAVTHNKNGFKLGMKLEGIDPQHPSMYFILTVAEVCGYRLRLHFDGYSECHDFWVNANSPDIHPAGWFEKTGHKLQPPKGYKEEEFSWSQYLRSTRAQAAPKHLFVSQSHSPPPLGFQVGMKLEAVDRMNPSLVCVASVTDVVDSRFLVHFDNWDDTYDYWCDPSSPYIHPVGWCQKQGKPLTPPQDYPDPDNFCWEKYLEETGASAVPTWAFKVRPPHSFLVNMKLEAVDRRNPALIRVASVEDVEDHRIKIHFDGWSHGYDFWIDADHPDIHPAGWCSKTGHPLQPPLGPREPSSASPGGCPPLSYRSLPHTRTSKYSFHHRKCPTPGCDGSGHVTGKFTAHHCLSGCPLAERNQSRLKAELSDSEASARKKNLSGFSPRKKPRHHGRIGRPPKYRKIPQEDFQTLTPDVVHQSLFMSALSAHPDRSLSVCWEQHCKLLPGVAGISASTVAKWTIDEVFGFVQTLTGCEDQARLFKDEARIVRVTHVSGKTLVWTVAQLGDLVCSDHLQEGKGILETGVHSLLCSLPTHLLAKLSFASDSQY
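AlphaScreen proximity signal between nickel-chelate acceptor and streptavidin donor beads (final 10 ug/mL) reports binding of 50 nM L3MBTL1 to 75 nM biotin-H3 K9me1 peptide; complex incubated with compounds 30 min at room temperature; cefsulodin titration as control.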
JMJD2A Tudor inh – JMJD2A Tudor domain (human) inhibition | AlphaScreen JMJD2A-Tudor / H3K4me3 peptide binding | 390,000 tested, 4.4% active | O75164 | Potency, µM (doses to about 114 µM), without a hit: at the top dose activity change, negative = inhibition, usual class: inhibitors; note: % is set by controls: 0 for no effect and ±100 for the full control effect; nearly all actives have a fitted effect of over 50% in size
* = called active by the depositor; u = inconclusive; x = no result shown; [ ] = remark or other dose. Shown are actives, neighbours in structure and some others; about 11% of the full set was active somewhere. Calls come from the whole dose curve; as a rule, active = well fitted inhibition curve with a large enough effect; inconclusive = small, poorly fitted or top-dose-only effect; inactive = no such curve, though single readings can be large or run the other way. Potency is the fitted concentration of half-maximal effect.

SMILES	HP1b chromo inh	BAZ2B inh	G9a inh	L3MBTL1 inh	JMJD2A Tudor inh
O=c1cc(-c2ccc(O)c(O)c2)oc2c(C3O[C@H](CO)[C@@H](O)[C@H](O)[C@H]3O)c(O)cc(O)c12 (stereo not given in full)	4.2%	u	79.4µM*	10µM*	u
C[C@@]12C(=O)N(Cc3ccco3)CC(=O)N1[C@H]1c3ccccc3OC[C@@H]1[C@@H]2c1ccccc1	-11.1%	x	x	-6.4%	u
Oc1ccc(CC2CC3CCN2CC3)cc1O (stereo not given)	-29.6%	-2.3%	u	-2.1%	28.2µM*
CCOc1ccc(Nc2c(S(=O)(=O)c3ccc(C)cc3)cnc3ccc(F)cc23)cc1	4.9%	-37.3%	10µM*	x	-30.5%
O=C(CCS(=O)(=O)c1ccccc1)Nc1nnc(-c2ccco2)o1	23.0%	50.1µM*	31.6µM*	x	25.1µM*
O=C1NC(=O)N(c2ccccc2F)C(=O)/C1=C/c1ccc(Oc2ccc([N+](=O)[O-])cn2)cc1	-3.3%	56.2µM*	20µM*	x	u
O=C(O)c1ccccc1S	x	2.8%	39.8µM*	5.0%	x
O=C(c1ccc2c(c1)N(Cc1ccccc1)CCS2)N1CCC2(CC1)OCCO2	8.5%	u	u	x	u
O=C1NC(=O)C(CCc2ccncc2)(CCc2ccncc2)C(=O)N1Cc1ccc(F)cc1	-7.8%	-10.4%	x	4.6%	-17.4%
COC(=O)C1=C(C)NC(C)=C(C(=O)OC)C1c1ccccc1[N+](=O)[O-]	u	39.8µM*	2.99µM*	-15.6%	u
C[n+]1c2cc(N)ccc2cc2ccc(N)cc21	29.1%	x	u	x	u
N#CC(C#N)=Cc1ccc([N+](=O)[O-])c(O)c1	x	x	8.91µM*	x	x
COC(=O)C1=C(c2ccc3ccccc3c2)C[C@@H]2CC[C@H]1N2C(=O)NCc1ccco1	-15.6%	50.1µM*	10.4%[0.501 µM]	-25.3%	u
CCN1CCc2ccccc2C1	37.9%	-8.1%	u	-11.1%	-13.2%[11.4 µM]
O=C(COc1ccc(Br)cc1)Nc1ccc(Cl)cc1C(=O)c1ccccc1	16.2%	-0.6%	10.7%[59 µM]	x	-10.5%
CCN(CC)CCN1C(=O)CN=C(c2ccccc2F)c2cc(Cl)ccc21	x	x	18.0%[59 µM]	x	x
CCCNC(=O)c1cnn2c(C)c(Cc3c(C)cc(C)cc3C)c(C)nc12	11.8%	10.4%	-3.3%[59 µM]	x	u
O=C1NC(=S)N(c2ccc(F)cc2)C(=O)/C1=C\c1ccoc1	5.62µM*	14.1µM*	7.94µM*	x	3.16µM*
COc1cc2c(ccc3c4cc(OC)c(OC)cc4c[n+](C)c23)cc1O	19.9%	x	x	x	-26.4%
O=P(OCC(F)(F)C(F)F)(N1CCCCC1)N1CCCCC1	12.5%	-4.8%	44.7µM*	2.2%	-3.3%
CN1CCN2c3ccc(N)cc3CC3(C(=O)NC(=O)NC3=O)C2C1 (stereo not given)	-12.5%	7.94µM*	17.8µM*	x	89.1µM*
Cc1ccsc1/C=C1\C(=O)NC(=S)N(C)C1=O	5.7%	u	7.94µM*	-11.2%	89.1µM*
Oc1ccc2c3c1O[C@H]1c4[nH]c5c(c4C[C@@]4(O)[C@@H](C2)N(CC2CC2)CC[C@]314)C[C@@]1(O)[C@H]2Cc3ccc(O)c4c3[C@@]1(CCN2CC1CC1)[C@H]5O4	x	x	14.1µM*	x	x
COc1ccc(CCn2c(O)c(/C=N/NC(=O)c3ccncc3)c(=O)[nH]c2=O)cc1OC	19.7%	u	4.4%	-5.4%	-27.1%
CCCCC1C(=O)NC(=S)NC1=O	x	-26.2%	4.47µM*	12.5%	x
SMILES	HP1b chromo inh	BAZ2B inh	G9a inh	L3MBTL1 inh	JMJD2A Tudor inh
OCCNCCc1c[nH]c2ccc(OCc3ccccc3)cc12	-8.9%	u	u	x	39.8µM*
NNc1ccccc1	x	x	30.7%[59 µM]	x	x
Cc1cc(C=C2C(=O)NC(=O)NC2=O)c(C)n1-c1cccnc1	10.5%	-2.3%	-12.8%[12.7 µM]	x	-25.0%
O=C1NC(=O)N(Cc2ccc(F)cc2)C(=O)/C1=C/c1cccs1	26.7%	79.4µM*	3.98µM*	x	-29.3%
Nc1nc2c(s1)CCCCCCCCCC2	u	-27.4%	44.7µM*	-17.9%	u
CCCc1[nH]nc2c1C1(C(=O)N(CC(N)=O)c3ccccc31)C(C(=O)OC)=C(N)O2 (stereo not given)	53.9%	-23.2%	-14.2%	0.6%	19.9%
CC(C)=CCN1CC[C@@]2(C)c3cc(O)ccc3C[C@@H]1C2C (stereo not given in full)	44.0%	x	x	-1.6%	-7.6%
CCc1ccc(CN2CCN(Cc3cc(Br)ccc3O)CC2)cc1	25.1µM*	44.7µM*	25.1µM*	x	22.4µM*
CCN1CCN(CC(c2ccccc2)c2ccccc2)CC1	u	10µM*	u	-5.8%	0.794µM*
CC1OC(O[C@H]2C[C@@H](O)[C@]3(CO)[C@@H]4C(CC[C@]3(O)C2)[C@@]2(O)CC[C@H](C3=CC(=O)OC3)[C@@]2(C)C[C@H]4O)C(O)C(O)C1O (stereo not given in full)	x	x	27.7%[59 µM]	x	x
CCCCCCOc1ccc(C(=O)n2cnc(N)n2)cc1	44.3%	8.9%	u	x	-4.3%
CN1CCN(c2ccc([N+](=O)[O-])c(Sc3ccccn3)c2)CC1	8.3%	-17.7%	-0.4%	-13.9%	-17.3%
COC(=O)C1=C(c2cc3ccccc3o2)C[C@@H]2CC[C@H]1N2C(=O)NCCNC(C)=O	28.6%	x	x	x	-3.6%
COc1ccc(/C=C/C(=O)NC(=S)N2C[C@H]3C[C@H](C2)c2cccc(=O)n2C3)cc1	21.2%	-1.1%	u	10.2%	-17.0%
O=C(O)C1CN(CP(=O)(O)O)CCN1 (stereo not given)	x	x	19.5%[59 µM]	x	x
C=C1[C@@H]2C[C@@]3([C@H]1O)[C@H]1C[C@@H]4[C@@]5(C)CC[C@H](O)[C@]4([C@H]1N(CC)C5)[C@H]3C[C@H]2O	x	x	21.1%[21.5 µM]	x	x
CN1CCN(C(=O)Cc2ccccc2)CC1	65.0%	-7.8%	-0.5%	4.7%	-7.2%
CN(C)c1ccc(P(=O)(Nc2ccc([N+](=O)[O-])cc2)N2CCOCC2)c(NC(=O)c2cccs2)c1 (stereo not given)	-8.5%	u	44.7µM*	-6.2%	-26.7%
COc1cc(C(=S)N2CCOCC2)cc(OC)c1OC(=O)Cc1ccccc1	-21.2%	0.8%	44.7µM*	x	-23.2%
CN(CCc1ccccn1)Cc1ccc(Cl)cc1	u	44.7µM*	10µM*	x	6.31µM*
COc1ccc(N/N=C/c2c(O)n(-c3ccc(C)c(C)c3)c(=O)[nH]c2=O)cc1	-13.5%	-35.7%	1µM*	-0.3%	35.5µM*
O=c1[nH]c(=O)n([C@H]2C[C@@H](O)[C@@H](CO)O2)cc1C=CBr	x	x	40.5%[59 µM]	x	x
